# Data reported in PubChem BioAssay.
# Where “and” joins values, the source holds several entries; their conditions need not be identical. Identical values can stand only once. Results filed as inconclusive are left out. Calls of active or inactive are those of the source.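 The calls were made as follows, unless noted: active = normalized viability below 100% at a tested concentration; inactive = the rest.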
# Experiments:
# [1] = growth inhibition of DIPG glioma cells, dose response, cell-based, SU-DIPG-XVII, MIPE5.0, CellTiter-Glo, qHTS (AID 1347060; cut-off not given, nearly all actives have AC50 up to about 26 µM;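 also: cells exposed to compound for 48 hours before viability readout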); settings: SU-DIPG-XVII viability, CellTiter-Glo ATP luminescence
# [2] = growth inhibition of DIPG glioma cells, dose response, cell-based, SU-DIPG-XIII, MIPE5.0, CellTiter-Glo, qHTS (AID 1347064; cut-off not given, nearly all actives have AC50 up to about 23 µM;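 also: cells exposed to compound for 48 hours before the viability read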); settings: SU-DIPG-XIII viability, CellTiter-Glo ATP luminescence
# [3] = viability loss in pontine glioma line – cell-based, SU-DIPG-XXV, MIPE5.0, CellTiter-Glo, qHTS, dose response (AID 1347065; cut-off not given, nearly all actives have AC50 up to about 26 µM;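 also: cells exposed to compound for 48 hours before ATP readout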); settings: CellTiter-Glo ATP luminescence
# [4] = JHH-DIPG-1 glioma cell viability, MIPE5.0 library, CellTiter-Glo luminescence, qHTS (AID 1347067; cut-off not given, nearly all actives have AC50 up to about 26 µM;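 also: cells exposed to compound for 48 hours before readout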); settings: JHH-DIPG-1 glioma viability, CellTiter-Glo ATP luminescence
# [5] = SU-DIPG-XXV glioma cell viability, MIPE5.0 library, qHTS (AID 1347068; cut-off not given, nearly all actives have IC50 up to about 30 µM)
# [6] = LFS_MB_P medulloblastoma growth inhibition, cell-based, chromothripsis tumors, cisplatin or BGB combos (AID 1671449; in the data active = inhibition above about 80%;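 also: cells exposed for 96 hours; 0% = vehicle DMSO and 100% = killing by high DMSO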); settings: LFS_MB_P medulloblastoma cells
# [7] = HDN33 neuroblastoma growth inhibition, cell-based, chromothripsis tumors, cisplatin or BGB combos (AID 1671450; in the data active = inhibition above about 80%;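 also: cells exposed to compound for four days; 0% = vehicle DMSO and 100% = cell killing by high DMSO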); settings: HDN33 neuroblastoma cells, stronger effect = higher value
# [8] = ICB984 medulloblastoma cell growth inhibition, synergistic combos for chromothripsis tumors, cisplatin or BGB combos (AID 1671451; call rule not given here;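 also: cells exposed for 96 hours before readout; 0% = vehicle DMSO and 100% = killing by high DMSO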); settings: ICB984 medulloblastoma cells, drug combinations, stronger effect = higher value
# [9] = LFS_MB_1R medulloblastoma cell growth inhibition, synergistic combos for chromothripsis tumors, cisplatin or BGB combos (AID 1671452; in the data active = inhibition above about 80%;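 also: cells exposed for 96 hours before readout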); settings: LFS_MB_1R medulloblastoma cells, stronger effect = higher value
# [10] = HTB85 osteosarcoma cell growth inhibition, synergistic combos for chromothripsis tumors, BGB or cisplatin IC20 combos (AID 1671453; in the data active = inhibition above about 80%;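 also: cells exposed for 96 hours before readout; 0% = vehicle DMSO and 100% = high DMSO killing control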); settings: HTB85 osteosarcoma cells, drug combinations, stronger effect = higher value
# [11] = CRL2098 osteosarcoma cell growth inhibition, synergistic combos for chromothripsis tumors, BGB or cisplatin IC20 combos (AID 1671454; in the data active = inhibition above about 80%;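 also: cells exposed for 96 h before readout; 0% = vehicle DMSO and 100% = killing by high DMSO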); settings: CRL2098 osteosarcoma cells, drug combinations, stronger effect = higher value
# [12] = HD-MB03 medulloblastoma cell growth inhibition, synergistic combos for chromothripsis tumors, BGB or cisplatin IC20 combos (AID 1671455; in the data active = inhibition above about 83%;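 also: 0% = vehicle DMSO and 100% = high DMSO as cytotoxic control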); settings: HD-MB03 medulloblastoma cells, stronger effect = higher value
# [13] = UWB1.289 ovarian carcinoma cell growth inhibition, synergistic combos for chromothripsis tumors, BGB or cisplatin combos (AID 1671456; in the data active = inhibition above about 80%;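 also: cells exposed to compound for four days; 0% = vehicle DMSO and 100% = killing by high DMSO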); settings: UWB1.289 ovarian carcinoma cells, stronger effect = higher value
# [14] = MDA-MB-436 breast carcinoma cell growth inhibition, synergistic combos for chromothripsis tumors, BGB or cisplatin combos (AID 1671458; call rule not given here;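 also: cells exposed for 96 hours; 0% = vehicle DMSO and 100% = killing by high DMSO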); settings: MDA-MB-436 breast carcinoma growth inhibition, drug combinations, stronger effect = higher value
# [15] = growth inhibition of BT084 medulloblastoma cells, cell-based, ICGC_MB145, cisplatin and BGB IC40 combos (AID 1671461; in the data active = inhibition above about 80%;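 also: cells exposed to drugs for 96 hours; 0% = vehicle DMSO and 100% = high DMSO full killing control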); settings: drug combinations, stronger effect = higher value
# [16] = growth inhibition of RCMB18 medulloblastoma cells, cell-based, cisplatin and BGB IC40 combos (AID 1671462; in the data active = inhibition above about 80%;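 also: cells exposed to compound for four days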); settings: stronger effect = higher value
# [17] = growth inhibition of CRL1545 osteosarcoma cells, cell-based, cisplatin and BGB IC20 combos (AID 1671464; in the data active = inhibition above about 80%;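 also: cells exposed to compound for 96 hours before readout; 0% = vehicle DMSO and 100% = high DMSO killing control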); settings: stronger effect = higher value
# [18] = sensitizers of A549 cells to miR-34 induction, primary screen, imaging, A549 dox-inducible miR-34, nuclei and caspase counts (AID 1347080;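 active = compounds whose cell count with miR-34 switched on is under 0.7 times the count with it off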); settings: A549 miR-34 inducible, Hoechst nuclei count, 48 h
# [19] = survival rescue of mitochondrial mutant cells in low glucose, primary screen, MELAS cybrids, Rieske KO mouse fibroblasts, CellTiter-Glo (AID 1508586;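 active = mean z-score across replicates of 1.96 or higher in either the MELAS or the Rieske mutant cell line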;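 also: z relative to plate mean and SD of compound and empty wells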)
# [20] = ovarian cancer cell viability with rucaparib, profiling panel, oncology-focused library, rucaparib conditional (AID 1508598); settings: patient-derived ovarian cancer cells, CellTiter-Glo viability, 144 h, stronger effect = lower value
# [21] = measured here: combination with BGB IC40, at 0.05 µM
# [22] = measured here: with BGB IC20 combination, at 0.5 µM
# [23] = measured here: with cisplatin IC20 combination, at 0.5 µM
# [24] = measured here: combination with cisplatin, at 0.5 µM
smiles,measurement,setting,value
CC(=O)[C@]1(N)Cc2c(O)c3c(c(O)c2[C@@H](O[C@H]2C[C@H](O)[C@H](O)CO2)C1)C(=O)c1ccccc1C3=O,AC50,[1],16.6 µM (active)
same,AC50,[2],16.6 µM (active)
same,AC50,[3],20.9 µM (active)
same,AC50,[4],16.6 µM (active)
same,outcome,[5],inactive
same,inhibition,"[6]; at 0.5 µM, stronger effect = higher value",-12.9% (inactive)
same,inhibition,"[6]; measured here: combination with BGB IC20, at 0.005 µM",-16.8%
same,inhibition,"[6]; measured here: combination with BGB IC40, at 0.005 µM",-30.9%
same,inhibition,[6]; [21],-51.9%
same,inhibition,"[6]; measured here: combination with cisplatin, at 0.5 µM, stronger effect = higher value",-19.4%
same,inhibition,"[6]; measured here: combination with cisplatin, at 5 µM, stronger effect = higher value",104%
same,inhibition,"[7]; BGB combo, at 5 µM",96.4%
same,inhibition,[7]; at 0.5 µM,-0.33% (inactive)
same,inhibition,"[7]; cisplatin combo, at 5 µM",97.3%
same,inhibition,[7]; [22],0.353%
same,inhibition,[7]; [23],-4.83%
same,inhibition,"[7]; single agent, at 5 µM",98.2%
same,inhibition,"[8]; BGB IC20 combo, at 0.005 µM",2.76%
same,inhibition,"[8]; BGB IC40 combo, at 0.005 µM",-3.55%
same,inhibition,"[8]; BGB IC40 combo, at 0.05 µM",86.2%
same,inhibition,[8]; at 0.5 µM,-21.5% (inactive)
same,inhibition,"[8]; cisplatin combo, at 0.05 µM",85.8%
same,inhibition,"[8]; cisplatin combo, at 0.5 µM",-10.1%
same,inhibition,"[8]; cisplatin combo, at 5 µM",-12.5%
same,inhibition,"[8]; measured here: 5 uM single agent, at 5 µM",-13.2%
same,inhibition,[9]; at 0.5 µM,-7.63% (inactive)
same,inhibition,[9]; [21],-7.53%
same,inhibition,[9]; [24],-2.7%
same,inhibition,"[9]; measured here: combination with cisplatin, at 5 µM",81.1%
same,inhibition,[10]; at 0.5 µM,-1.28% (inactive)
same,inhibition,"[10]; measured here: with BGB IC20, at 0.5 µM",3.02%
same,inhibition,"[10]; measured here: with BGB IC20, at 5 µM",79.1%
same,inhibition,"[10]; measured here: with cisplatin IC20, at 0.5 µM",-5.97%
same,inhibition,"[10]; measured here: with cisplatin IC20, at 5 µM",82.6%
same,inhibition,"[10]; single agent, at 5 µM",81.3%
same,inhibition,[11]; at 0.5 µM,-28.4% (inactive)
same,inhibition,"[11]; measured here: combination with BGB at IC20, at 0.5 µM",-13.2%
same,inhibition,"[11]; measured here: combination with cisplatin at IC20, at 0.5 µM",-55.8%
same,inhibition,[12]; at 0.5 µM,-4.21% (inactive)
same,inhibition,"[12]; measured here: combo with BGB at IC20, at 0.5 µM",5.01%
same,inhibition,"[12]; measured here: combo with cisplatin at IC20, at 0.5 µM",-12.8%
same,inhibition,[13]; at 0.5 µM,13.8% (inactive)
same,inhibition,"[13]; measured here: inhibition with BGB combination, at 0.05 µM",-13.2%
same,inhibition,"[13]; measured here: inhibition with cisplatin combination, at 0.05 µM",8.23%
same,inhibition,[14]; at 0.5 µM,-0.11% (inactive)
same,inhibition,"[14]; measured here: BGB combination, at 0.5 µM",-3.77%
same,inhibition,"[14]; measured here: BGB combination, at 5 µM",73.9%
same,inhibition,"[14]; measured here: cisplatin combination, at 0.5 µM",-8.99%
same,inhibition,"[14]; measured here: cisplatin combination, at 5 µM",84%
same,inhibition,[15]; at 0.5 µM,22.6% (inactive)
same,inhibition,"[15]; cisplatin combination, at 0.5 µM",-12.8%
same,inhibition,"[15]; cisplatin combination, at 5 µM",84.4%
same,inhibition,"[15]; measured here: BGB IC40 combination 0.05 uM, at 0.05 µM",-38.7%
same,inhibition,"[15]; single agent, at 5 µM",86.5%
same,inhibition,[16]; at 0.5 µM,9% (inactive)
same,inhibition,"[16]; cisplatin combo, at 5 µM",89.6%
same,inhibition,"[16]; measured here: BGB IC40 combination, at 0.05 µM",-27.7%
same,inhibition,[16]; [24],31.1%
same,inhibition,"[16]; single agent, at 5 µM",89.9%
same,inhibition,[17]; at 0.5 µM,20% (inactive)
same,inhibition,[17]; [22],-1.69%
same,inhibition,[17]; [23],29.7%
same,inhibition,"[17]; single agent, at 0.05 µM",22.1%
same,inhibition,"[17]; single agent, at 5 µM",90.1%
COc1cc(Nc2ncc(F)c(Nc3ccc4c(n3)NC(=O)C(C)(C)O4)n2)cc(OC)c1OC,AC50,[1],1.18 µM (active)
same,AC50,[2],1.86 µM (active)
same,AC50,[3],1.32 µM (active)
same,AC50,[4],5.9 µM (active)
same,fold change,"[18]; stronger effect = lower value, cell number ratio, induced over uninduced",1.02 (inactive) and 1.15 (inactive)
same,fold change,[18]; measured here: relative caspase fold change +Dox/-Dox,0.841 and 0.707
same,cell count,"[18]; measured here: total cells with miR-34 induction, stronger effect = lower value",1550 and 1090
same,cell count,[18]; measured here: total cells without miR-34 induction,1520 and 950
same,z-score,"[19]; MELAS cybrid survival, CellTiter-Glo 48 h, stronger effect = higher value",-0.458 (inactive) and -0.514 (inactive)
same,z-score,"[19]; Rieske KO mouse fibroblast survival, CellTiter-Glo 72 h",0.0101 and 0.0182
same,viability,"[20]; at 0.000305 µM, OCI-C5x cells, with rucaparib 10 µM, 100% = cells with rucaparib alone",109% (inactive)
same,viability,"[20]; at 0.000305 µM, OCI-C5x cells, without rucaparib",101% (inactive)
same,viability,"[20]; at 0.000305 µM, OCI-P5x cells, with rucaparib 20 µM, 100% = cells with rucaparib alone",83% (active)
same,viability,"[20]; at 0.000305 µM, OCI-P5x cells, without rucaparib",96.3% (active)
same,viability,"[20]; at 0.00122 µM, OCI-C5x cells, with rucaparib 10 µM, 100% = cells with rucaparib alone",111% (inactive)
same,viability,"[20]; at 0.00122 µM, OCI-C5x cells, without rucaparib",109% (inactive)
same,viability,"[20]; at 0.00122 µM, OCI-P5x cells, with rucaparib 20 µM, 100% = cells with rucaparib alone",82.7% (active)
same,viability,"[20]; at 0.00122 µM, OCI-P5x cells, without rucaparib",86.9% (active)
same,viability,"[20]; at 0.00488 µM, OCI-C5x cells, with rucaparib 10 µM, 100% = cells with rucaparib alone",111% (inactive)
same,viability,"[20]; at 0.00488 µM, OCI-C5x cells, without rucaparib",111% (inactive)
same,viability,"[20]; at 0.00488 µM, OCI-P5x cells, with rucaparib 20 µM, 100% = cells with rucaparib alone",78.5% (active)
same,viability,"[20]; at 0.00488 µM, OCI-P5x cells, without rucaparib",95.2% (active)
same,viability,"[20]; at 0.0195 µM, OCI-C5x cells, with rucaparib 10 µM, 100% = cells with rucaparib alone",118% (inactive)
same,viability,"[20]; at 0.0195 µM, OCI-C5x cells, without rucaparib",112% (inactive)
same,viability,"[20]; at 0.0195 µM, OCI-P5x cells, with rucaparib 20 µM, 100% = cells with rucaparib alone",70.2% (active)
same,viability,"[20]; at 0.0195 µM, OCI-P5x cells, without rucaparib",74.2% (active)
same,viability,"[20]; at 0.0781 µM, OCI-C5x cells, with rucaparib 10 µM, 100% = cells with rucaparib alone",107% (inactive)
same,viability,"[20]; at 0.0781 µM, OCI-C5x cells, without rucaparib",114% (inactive)
same,viability,"[20]; at 0.0781 µM, OCI-P5x cells, with rucaparib 20 µM, 100% = cells with rucaparib alone",59.3% (active)
same,viability,"[20]; at 0.0781 µM, OCI-P5x cells, without rucaparib",55% (active)
same,viability,"[20]; at 0.313 µM, OCI-C5x cells, with rucaparib 10 µM, 100% = cells with rucaparib alone",112% (inactive)
same,viability,"[20]; at 0.313 µM, OCI-C5x cells, without rucaparib",126% (inactive)
same,viability,"[20]; at 0.313 µM, OCI-P5x cells, with rucaparib 20 µM, 100% = cells with rucaparib alone",46.3% (active)
same,viability,"[20]; at 0.313 µM, OCI-P5x cells, without rucaparib",50% (active)
same,viability,"[20]; at 1.25 µM, OCI-C5x cells, with rucaparib 10 µM, 100% = cells with rucaparib alone",116% (inactive)
same,viability,"[20]; at 1.25 µM, OCI-C5x cells, without rucaparib",127% (inactive)
same,viability,"[20]; at 1.25 µM, OCI-P5x cells, with rucaparib 20 µM, 100% = cells with rucaparib alone",81.5% (active)
same,viability,"[20]; at 1.25 µM, OCI-P5x cells, without rucaparib",99.3% (active)
same,viability,"[20]; at 5 µM, OCI-C5x cells, with rucaparib 10 µM, 100% = cells with rucaparib alone",122% (inactive)
same,viability,"[20]; at 5 µM, OCI-C5x cells, without rucaparib",151% (inactive)
same,viability,"[20]; at 5 µM, OCI-P5x cells, with rucaparib 20 µM, 100% = cells with rucaparib alone",79% (active)
same,viability,"[20]; at 5 µM, OCI-P5x cells, without rucaparib",96.9% (active)
